# Assay results published in PubChem BioAssay (NCI).
# Compounds without any hit were thinned out: in the full panel of roughly 83,000, 20% have a hit.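 Treatment: one concentration, 48 hours, 96-well format. Scoring: percent growth, with anything below 10 considered active.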 Unmarked numbers belong to inactive results. Active and inactive are the calls of the source.
# Legend:
# Experiment in all cases: NCI-60 one-dose screen, 48 h (100 = growth as untreated, 0 = no growth, -100 = all killed)
# HCT-15 colon = conditions: 10 µM unless noted
# SNB-75 CNS = conditions: 10 µM unless noted
# SNB-19 CNS = conditions: 10 µM unless noted
# U251 CNS = conditions: 10 µM unless noted
# PC-3 prostate = conditions: 10 µM unless noted
# SK-MEL-5 melanoma = conditions: 10 µM unless noted
# LOX IMVI melanoma = conditions: 10 µM unless noted
# SK-MEL-28 melanoma = conditions: 10 µM unless noted
# SK-MEL-2 melanoma = conditions: 10 µM unless noted
# EKVX NSCLC = conditions: 10 µM unless noted
# SN12C renal = conditions: 10 µM unless noted
# UO-31 renal = conditions: 10 µM unless noted
# ACHN renal = conditions: 10 µM unless noted
# CAKI-1 renal = conditions: 10 µM unless noted
# A498 renal = conditions: 10 µM
# HL-60(TB) leukemia = conditions: 10 µM unless noted
# CCRF-CEM leukemia = conditions: 10 µM unless noted
# UACC-62 melanoma = conditions: 10 µM unless noted
# TK-10 renal = conditions: 10 µM unless noted
Structure (SMILES),growth (HCT-15 colon),growth (SNB-75 CNS),growth (SNB-19 CNS),growth (U251 CNS),growth (PC-3 prostate),growth (SK-MEL-5 melanoma),growth (LOX IMVI melanoma),growth (SK-MEL-28 melanoma),growth (SK-MEL-2 melanoma),growth (EKVX NSCLC),growth (SN12C renal),growth (UO-31 renal),growth (ACHN renal),growth (CAKI-1 renal),growth (A498 renal),growth (HL-60(TB) leukemia),growth (CCRF-CEM leukemia),growth (UACC-62 melanoma),growth (TK-10 renal)
COC(=O)[C@H](Cc1ccccc1)NC(=O)c1csc([C@@H](C[C@H](C(C)C)N(C)C(=O)[C@@H](NC(=O)[C@H]2CCCCN2C)C2CC2)OC(C)=O)n1,13.1%,34.3%,69.6%,-5.23% (active),11.3%,-1.17% (active),14.7%,44.7%,15.3%,29.9%,21.6%,35.9%,28.9%,24.1%,-7.28% (active),-43.1% (active),2.68% (active),–,–
CC(=O)[O][Hg][O]C(C)=O,93.8%,72.6%,110%,84.6%,86.3%,102%,70.9%,106%,90.3%,–,106%,96.9%,108%,92.3%,117%,35.2%,27.8%,97.2%,138%
CC1=C(CCCOC(=O)[C@H](N)CC(C)C)C2=C(C)C3(CC3)[C@@](C)(O)C(=O)C2=C1,4.16% (active),-7.8% (active),45.4%,35.9%,28.5%,-67.6% (active),41.8%,33.8%,-15.6% (active),35.2%,29.3%,-42.1% (active),-43% (active),–,-74.2% (active),52.3%,80%,11.3%,-19% (active)
COc1cc(/C=N/C2=C(C#N)C(c3ccco3)c3c(c4cc(C)ccc4oc3=O)O2)cc(OC)c1OC (stereo not given),91.8%,82.7%,98.2%,96.6%,89.9%,93.5%,88.5%,–,94.1%,95.1%,99.5%,67.9%,90.1%,85.8%,–,96.1%,96.5%,–,109%
Cc1cc(C)c(CBr)c(C)c1,108%,106%,110%,95.3%,94%,97.7%,101%,106%,102%,103%,–,85.2%,104%,99.1%,81.4%,59.7%,106%,102%,98.1%
CCc1ccccc1[C@@H]1C[C@]2(C)CCO[C@@H]2OO1,107%,84.7%,93.6%,99.2%,100%,102%,99.9%,–,115%,105%,98.7%,91.5%,104%,96.5%,102%,109%,94.1%,99.9%,96.9%
Clc1ccc(CO/N=C(\Cn2ccnc2)c2ccc(Cl)cc2Cl)c(Cl)c1,6.36% (active),30.4%,17.7%,-21.2% (active),4.16% (active),-93.5% (active),-47.4% (active),28%,-48% (active),6.63% (active),2.12% (active),-3% (active),6.26% (active),–,-5.95% (active),-23% (active),-13.1% (active),1.19% (active),-1.82% (active)
O=C1CNC(c2ccccc2)c2cc(Cl)ccc2N1 (stereo not given),105%,85.6%,96.6%,105%,99.3%,101%,96.3%,116%,95.5%,104%,97.6%,80.4%,109%,–,97.5%,97.5%,94.2%,93.4%,93.2%
CC(C)[C@@H]1NC(=O)[C@]2(C)CSC(=N2)c2csc(n2)CNC(=O)C[C@@H](/C=C/CCS)OC1=O,58.6%,29.1%,22.3%,-62.1% (active),17%,-81.2% (active),-93.1% (active),5.48% (active),-28.2% (active),32.4%,31.7%,10.4%,5.8% (active),–,–,8.48% (active),9.97% (active),-42.2% (active),–
COC(=O)[C@@H](C)C[C@H](Cc1ccc2ccccc2c1)NC(=O)c1csc([C@@H](C[C@H](C(C)C)N(C)C(=O)[C@@H](NC(=O)[C@H]2CCCCN2C)C(C)C)OC(C)=O)n1,70.3%,42.8%,51.8%,22.1%,47.3%,-21% (active),28.3%,68.6%,57.8%,46.1%,33.5%,23.1%,4.23% (active),–,21.7%,9.43% (active),24.2%,49.3%,28%
C=COC(=O)CCN1CC1,109%,101%,96.3%,101%,97.5%,105%,100%,113%,115%,103%,102%,90.6%,–,–,77.4%,92.3%,105%,97.9%,110%
O=[N+]([O-])c1ccc(OP(=O)(CCl)N(CCCl)CCCl)cc1 (stereo not given),90.3%,77.7%,111%,96.1%,–,107%,98.4%,106%,81.9%,–,112%,84.4%,101%,95.2%,109%,–,–,104%,99.6%
CC(=O)Oc1ccccc1C(=O)NCCC[Se]C#N,-30.6% (active),-35.1% (active),-70.3% (active),-62.1% (active),20.6%,35.4%,-49% (active),7.94% (active),44.3%,–,-17.3% (active),-37.8% (active),6.63% (active),0.654% (active),-2.68% (active),5.1% (active),22.9%,71.3%,-65.7% (active)
